Several values for one entry are separate records, joined by “and”; a condition that tells them apart may be missing. Identical values can stand only once. Records with an inconclusive call do not appear. Activity calls are given as the source filed them. Unless noted, the call rests on the fitted dose curve; in most records, active means well fitted curve in either direction with a large enough effect (not every such curve was filed as active); inconclusive means small, poorly fitted or top-dose-only effect, or another doubt; inactive means flat fitted curve, though single readings scatter.
Key:
[1] = Stat Signaling Pathway (AID 446);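 further: ME-180 cervical cancer cells given 40 pM IL-6 alongside compound; SIE-controlled beta-lactamase reporter measured as 460/530 nm FRET emission ratio; on the % scale 0 is the no-effect control and ±100 the full control effect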
How it was run: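 Screening format detects activators and inhibitors alike: ME-180 SIE-bla cells stimulated at 40 pM IL-6 for 5 hrs with compound, then dual-emission beta-lactamase read at 405 nm excitation.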

[2] = molecular target: Glucocorticoid receptor (Homo sapiens) (UniProt P04150); assay: GR-GFP Redistribution (AID 450;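 active means compounds whose dose series gives a full or clear partial fitted curve of increased nuclear translocation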; further: potency means the concentration at half of the fitted maximal effect); settings: U2OS GR-GFP nuclear translocation, laser cytometry, 2 h
[3] = molecular target: Glucocorticoid receptor (Homo sapiens) (UniProt P04150); assay: GR-EFC Redistribution (AID 451; calls by dose curve; further: potency means the concentration at half of the fitted maximal effect); settings: CHO-K1 GR-EFC translocation, beta-gal luminescence, 2 h
How it was run: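 CHO-K1 cells stably expressing nuclear-localized β-gal enzyme acceptor and GR fused C-terminally to the enzyme donor fragment; ligand-driven nuclear translocation restores β-gal by complementation. Compounds titrated up to 46 uM final, 2 h at 37 °C; luminescence read.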

[4] = molecular target: Mitogen-activated protein kinase 10 (Mus musculus) (UniProt Q61831); assay: JNK3 AlphaScreen Assay (AID 530);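 further: kinase came from lysate of stimulated human HepG2 cells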; further: potency means the concentration at half of the fitted maximal effect
How it was run: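 Inhibitors reduce antibody binding to phosphorylated biotin-cJun, lowering AlphaScreen luminescence. Lysates from HepG2 cells pre-activated by IL-1beta plus TNF-alpha supplied JNK3; compounds were titrated.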

[5] = Cell Viability - N2a (AID 540; active means well fitted curve in the direction sought with a large enough effect; an effect the other way counts as inactive or inconclusive;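 further: plate controls were DMSO alone for no effect and tamoxifen control for full effect; nearly all actives have a fitted effect of over 45% in size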)
How it was run: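 Mouse neuroblastoma N2a cells, 1500/well, exposed to compounds 40 h at 37 °C in complete medium. Viability measured as cellular ATP by CellTiter-Glo luminescence; AC50 from Hill fits of concentration-response.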

[6] = Cell Viability - NIH 3T3 (AID 541; active means well fitted curve in the direction sought with a large enough effect; an effect the other way counts as inactive or inconclusive; further: nearly all actives have a fitted effect of over 25% in size; further: potency means the concentration at half of the fitted maximal effect;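 on activity change, negative = cytotoxicity: plate controls were DMSO alone for no effect and tamoxifen positive control for full effect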); settings: NIH 3T3 cell viability, qHTS; activity change, negative = cytotoxicity: at 92.2 µM (top of the series)
How it was run: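 Mouse NIH 3T3 fibroblasts, 1000 cells/well, rested 5 hr at 37 °C, then exposed to compound for 40 hr at 37 °C in complete medium. Viability read as intracellular ATP by CellTiter-Glo luminescence; AC50 from Hill-equation fits of concentration-response data.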

[7] = Cell Viability - HUV-EC-C (AID 542; active means well fitted curve in the direction sought with a large enough effect; an effect the other way counts as inactive or inconclusive; further: nearly all actives have a fitted effect of over 35% in size; further: potency means the concentration at half of the fitted maximal effect; on activity change, negative = cytotoxicity: on the % scale 0 is the no-effect control and ±100 the full control effect)
How it was run: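 HUV-EC-C human vascular endothelial cells, 1000/well, exposed to compound for 40 hr at 37 °C in complete medium. Intracellular ATP was read by CellTiter-Glo luminescence. AC50 came from Hill-equation fits of concentration-response data.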

[8] = Cell Viability - H-4-II-E (AID 543; active means well fitted curve in the direction sought with a large enough effect; an effect the other way counts as inactive or inconclusive; further: nearly all actives have a fitted effect of over 35% in size; further: potency means the concentration at half of the fitted maximal effect)
How it was run: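 Rat hepatoma H-4-II-E cells, 1500 per well, treated 40 h at 37 °C in complete medium. Cellular ATP read by CellTiter-Glo luminescence; AC50 from Hill fits of concentration-response.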

[9] = Cell Viability - SH-SY5Y (AID 544; active means well fitted curve in the direction sought with a large enough effect; an effect the other way counts as inactive or inconclusive; further: nearly all actives have a fitted effect of over 55% in size; further: potency means the concentration at half of the fitted maximal effect)
How it was run: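 SH-SY5Y human neuroblastoma cells (1500/well) incubated 5 h, then compound-treated 40 h at 37 °C in complete medium. Viability read as intracellular ATP by CellTiter-Glo luminescence after 20 min; AC50 from Hill-equation fits of qHTS concentration-response.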

[10] = Cell Viability - Renal Proximal Tubule (AID 545; active means well fitted curve in the direction sought with a large enough effect; an effect the other way counts as inactive or inconclusive; further: nearly all actives have a fitted effect of over 40% in size; further: potency means the concentration at half of the fitted maximal effect;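 on activity change, negative = cytotoxicity: 0% = DMSO only and -100% = 100 µM tamoxifen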); settings: renal proximal tubule cells viability, primary cells of rat origin; activity change, negative = cytotoxicity: at 91.7 µM (top of the series)
How it was run: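 Cytotoxicity is scored as a concentration-dependent drop in cellular ATP in primary rat renal proximal tubule cells exposed for 40 hr. AC50 derives from Hill modelling.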

Sequence of Glucocorticoid receptor (Homo sapiens) (P04150 whole entry, looked up, the tested form may be a part): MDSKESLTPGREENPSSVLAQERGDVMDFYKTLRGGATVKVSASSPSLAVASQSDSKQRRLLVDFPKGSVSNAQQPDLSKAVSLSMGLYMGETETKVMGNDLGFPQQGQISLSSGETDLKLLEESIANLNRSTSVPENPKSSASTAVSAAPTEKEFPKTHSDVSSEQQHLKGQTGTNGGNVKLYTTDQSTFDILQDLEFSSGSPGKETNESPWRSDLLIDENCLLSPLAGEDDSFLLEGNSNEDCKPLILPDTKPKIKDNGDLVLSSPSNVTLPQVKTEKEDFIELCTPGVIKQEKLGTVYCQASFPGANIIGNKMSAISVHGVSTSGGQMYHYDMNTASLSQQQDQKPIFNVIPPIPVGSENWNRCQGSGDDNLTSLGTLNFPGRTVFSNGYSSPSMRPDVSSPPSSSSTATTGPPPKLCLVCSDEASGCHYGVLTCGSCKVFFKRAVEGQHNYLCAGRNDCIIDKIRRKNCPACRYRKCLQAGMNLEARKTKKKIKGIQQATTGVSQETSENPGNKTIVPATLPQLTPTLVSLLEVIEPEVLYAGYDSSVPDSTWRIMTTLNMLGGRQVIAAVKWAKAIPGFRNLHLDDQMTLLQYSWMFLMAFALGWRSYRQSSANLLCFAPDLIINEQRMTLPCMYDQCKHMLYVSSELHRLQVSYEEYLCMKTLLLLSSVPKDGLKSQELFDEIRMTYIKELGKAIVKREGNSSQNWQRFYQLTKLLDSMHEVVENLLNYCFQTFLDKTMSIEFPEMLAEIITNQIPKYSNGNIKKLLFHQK

C[N+](C)(C)CCOC(=O)CCC(=O)OCC[N+](C)(C)C
inactive: outcome [1] | Potency [2] > 46 µM | Potency [3] > 46 µM | Potency [4]

CN1CCN(CC(=O)N2c3ccccc3C(=O)Nc3cccnc32)CC1
inactive: outcome [1] | Potency [2] > 46 µM and > 20.6 µM | Potency [3] > 46 µM and > 20.6 µM | Potency [4]

CC(=O)Oc1cc(C(C)C)c(OCCN(C)C)cc1C
inactive: outcome [1] | Potency [2] > 46 µM and > 20.6 µM | Potency [3] > 46 µM and > 20.6 µM | Potency [4]

O=C1NCN(c2ccccc2)C12CCN(CCCC(c1ccc(F)cc1)c1ccc(F)cc1)CC2
inactive: outcome [1] | Potency [2] > 46 µM and > 20.6 µM | Potency [3] > 46 µM and > 20.6 µM | Potency [4]

CN(C)CC/C=C1\c2ccccc2COc2ccccc21
inactive: outcome [1] | Potency [2] > 46 µM and > 20.6 µM | Potency [3] > 46 µM and > 20.6 µM | Potency [4]

CC(C)NNC(=O)c1ccncc1
inactive: outcome [1] | Potency [2] > 46 µM and > 20.6 µM | Potency [3] > 46 µM and > 20.6 µM | Potency [4]

CN1CCN(C2=Nc3ccccc3Oc3ccc(Cl)cc32)CC1
inactive: outcome [1] | Potency [2] > 46 µM and > 20.6 µM | Potency [3] > 46 µM and > 20.6 µM | Potency [4]

CN(C)C(=O)Oc1ccc[n+](C)c1
inactive: outcome [1] | Potency [2] > 46 µM and > 20.6 µM | Potency [3] > 46 µM | Potency [4]

CCN(CC)CCNC(=O)c1cc(S(C)(=O)=O)ccc1OC
inactive: outcome [1] | Potency [2] > 46 µM and > 20.6 µM | Potency [3] > 46 µM and > 20.6 µM | Potency [4]

C[N+](C)(C)CCCCCCCCCC[N+](C)(C)C
inactive: outcome [1] | Potency [2] > 46 µM and > 20.6 µM | Potency [3] > 46 µM and > 20.6 µM | Potency [4]

CN/C(=C\[N+](=O)[O-])NCCSCc1ccc(CN(C)C)o1
inactive: outcome [1] | Potency [2] > 46 µM and > 20.6 µM | Potency [3] > 46 µM and > 20.6 µM | Potency [4]

O=C(O)CN(CCOCCOCCN(CC(=O)O)CC(=O)O)CC(=O)O
inactive: outcome [1] | Potency [2] > 46 µM | Potency [3] > 46 µM | Potency [4]

NC(N)=NC(=O)Cc1c(Cl)cccc1Cl
inactive: outcome [1] | Potency [2] > 46 µM and > 20.6 µM | Potency [3] > 46 µM and > 20.6 µM | Potency [4]

CCCOc1ccccc1-c1nc2n[nH]nc2c(=O)[nH]1
inactive: outcome [1] | Potency [2] > 46 µM and > 20.6 µM | Potency [3] > 46 µM and > 20.6 µM | Potency [4]

O=C1CC2(CCCC2)CC(=O)N1CCCCN1CCN(c2ncccn2)CC1
inactive: outcome [1] | Potency [4]

C[n+]1cc2c3c(ccc2c2ccc4cc5c(cc4c21)OCO5)OCO3
active: Potency [2] 6.57 µM
inactive: Potency [3] > 46 µM and > 20.6 µM | Potency [4]

CCCCNC(=O)NS(=O)(=O)c1ccc(C)cc1
inactive: outcome [1] | Potency [2] > 46 µM and > 20.6 µM | Potency [3] > 46 µM and > 20.6 µM | Potency [4] | outcome [5] | activity change, negative = cytotoxicity [6] -10.4% | Potency [7] | Potency [8] | Potency [9] | activity change, negative = cytotoxicity [10] -6.67%

COC(=O)[C@@H](N)Cc1ccc(O)c(O)c1
inactive: outcome [1] | Potency [4]

CCCN(CCC)CCc1cccc2c1CC(=O)N2
inactive: Potency [2] > 46 µM | Potency [3] > 46 µM | Potency [4]

COC(=O)[C@H]1[C@H]2C[C@@H]3c4[nH]c5cc(OC)ccc5c4CCN3C[C@H]2C[C@@H](OC(=O)c2cc(OC)c(OC)c(OC)c2)[C@@H]1OC
active: Potency [7] 50.1 µM | Potency [8] 31.6 µM | Potency [9] 31.6 µM | activity change, negative = cytotoxicity [10] -101%
inactive: Potency [4] | activity change, negative = cytotoxicity [6] -19.4%

COc1ccc([C@@H]2Sc3ccccc3N(CCN(C)C)C(=O)[C@@H]2OC(C)=O)cc1
inactive: Potency [2] > 46 µM and > 20.6 µM | Potency [3] > 46 µM

C[C@H](CS)C(=O)N1CCC[C@H]1C(=O)O
inactive: outcome [1] | Potency [4]

CC[N+](C)(C)c1cccc(O)c1
inactive: outcome [1] | Potency [4]

CCCC(C(=O)OCCN(CC)CC)(c1ccccc1)c1ccccc1
inactive: outcome [1] | Potency [2] > 46 µM and > 20.6 µM | Potency [3] > 46 µM and > 20.6 µM | Potency [4]

Nc1nc(N)c2nc(-c3ccccc3)c(N)nc2n1
inactive: outcome [1] | Potency [2] > 46 µM and > 20.6 µM | Potency [3] > 46 µM and > 20.6 µM | Potency [4]
active: activity change, negative = cytotoxicity [6] -88.4% | Potency [8] 0.316 µM | activity change, negative = cytotoxicity [10] -93%

CSc1ccc(C(=O)c2[nH]c(=O)[nH]c2C)cc1
inactive: outcome [1] | Potency [4]

CCN(CC)CC(=O)Nc1c(C)cccc1C
inactive: outcome [1] | Potency [4]

CNCCCN1c2ccccc2CCc2ccccc21
inactive: outcome [1] | Potency [4]

NC(=O)N1c2ccccc2C=Cc2ccccc21
inactive: outcome [1] | Potency [4] | outcome [5] | activity change, negative = cytotoxicity [6] -9.01% | Potency [7] | Potency [8] | Potency [9] | activity change, negative = cytotoxicity [10] 2.97%

CN(C)CCCN1c2ccccc2Sc2ccccc21
inactive: outcome [1] | Potency [4]

COc1ccc(CN(CCN(C)C)c2ccccn2)cc1
inactive: outcome [1] | Potency [2] > 46 µM and > 20.6 µM | Potency [3] > 46 µM and > 20.6 µM | Potency [4] | outcome [5] | activity change, negative = cytotoxicity [6] -13.1% | Potency [7] | Potency [8] | Potency [9] | activity change, negative = cytotoxicity [10] 7.61%

Cc1ccc(=O)n(-c2ccccc2)c1
inactive: outcome [1]
active: Potency [4] 12.6 µM

CCN1CCC[C@H]1CNC(=O)c1c(O)c(Cl)cc(Cl)c1OC
inactive: Potency [4]

c1cnc(N2CCN(Cc3ccc4c(c3)OCO4)CC2)nc1
inactive: outcome [1] | Potency [2] > 46 µM and > 20.6 µM | Potency [3] > 46 µM and > 20.6 µM | Potency [4]

NC(=Nc1ccccc1)Nc1ccccc1
inactive: Potency [4] | outcome [5] | activity change, negative = cytotoxicity [6] -3.31% | Potency [7] | Potency [8] | Potency [9] | activity change, negative = cytotoxicity [10] -3.07%

NCCCNCCSP(=O)(O)O
inactive: outcome [1] | Potency [2] > 46 µM | Potency [3] > 46 µM | Potency [4]

CCn1cc(C(=O)O)c(=O)c2cc3c(cc21)OCO3
inactive: outcome [1] | Potency [4]

CN=C(NC#N)NCCSCc1nc[nH]c1C
inactive: outcome [1] | Potency [4] | outcome [5] | activity change, negative = cytotoxicity [6] -4.92% | Potency [7] | Potency [8] | Potency [9] | activity change, negative = cytotoxicity [10] -10.6%

CCCCCCCC/C=C\CCCCCCCC(=O)NCc1ccc(O)c(OC)c1
inactive: Potency [3] > 46 µM

O=C(O)CCCCCCCC(=O)O
inactive: Potency [4]

C[N+](C)(C)CCOC(N)=O
inactive: outcome [1] | Potency [4]

N[C@@H](COP(=O)(O)O)C(=O)O
inactive: Potency [2] > 46 µM | Potency [3] > 46 µM | Potency [4]

Nc1ncn([C@@H]2O[C@H](CO)[C@@H](O)[C@H]2O)c(=O)n1
inactive: Potency [4] | Potency [7]
active: Potency [6] 5.01 µM | Potency [9] 6.31 µM | Potency [10] 15.8 µM

CCc1cccc(N(C)C(N)=Nc2cccc3ccccc23)c1
inactive: Potency [2] > 46 µM | Potency [3] > 46 µM | Potency [4]

COc1cc(Cc2cnc(N)nc2N)cc(OC)c1OC
inactive: outcome [1] | Potency [4] | outcome [5] | activity change, negative = cytotoxicity [6] -10.3% | Potency [7] | Potency [9] | activity change, negative = cytotoxicity [10] -5.57%

Cc1scc2c1N(C(=O)CN1CCN(C)CC1)c1ccccc1NC2=O
inactive: outcome [1] | Potency [4]

O=c1[nH]c(=O)n([C@H]2C[C@H](O)[C@@H](CO)O2)cc1Br
inactive: Potency [4] | outcome [5] | activity change, negative = cytotoxicity [6] -17.9% | Potency [7] | Potency [8] | Potency [9] | activity change, negative = cytotoxicity [10] -3.47%

CCCCOCCOCCOCc1cc2c(cc1CCC)OCO2
inactive: outcome [5] | Potency [7] | Potency [8] | Potency [9] | activity change, negative = cytotoxicity [10] -1.35%

COc1cc2c(cc1OC)-c1cc(=Nc3c(C)cc(C)cc3C)n(C)c(=O)n1CC2
inactive: Potency [2] > 46 µM | Potency [3] > 46 µM | Potency [4]

Reference: PubChem BioAssay (NCATS)
